In the supplement of paper PMC9492666:

Test system: HCC1937
Experiment: relative cell viability, compound + RSL3, vs DMSO (fraction of DMSO control); higher = less growth inhibition
Settings: 72 h
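Further: breast cancer cell viability read out with the CCK-8 kit after co-treatment of each compound with the ferroptosis inducer RSL3.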

In order of falling relative cell viability:
1. C[C@H](CCC(=O)O)[C@H]1CC[C@H]2[C@@H]3C[C@H](O)[C@@H]4C[C@H](O)CC[C@]4(C)[C@H]3CC[C@]12C [Hyodeoxycholic acid] + COC(=O)c1ccc([C@H]2c3[nH]c4ccccc4c3C[C@H](C(=O)OC)N2C(=O)CCl)cc1 [RSL3]  0.829
2. CCCC[S+]([O-])c1sc2nc(-c3cccs3)cc(-c3ccccc3)c2c1N (configuration not stated) + COC(=O)c1ccc([C@H]2c3[nH]c4ccccc4c3C[C@H](C(=O)OC)N2C(=O)CCl)cc1 [RSL3]  0.748
3. O=S(=O)(Nc1ccc(C(O)(C(F)(F)F)C(F)(F)F)cc1)c1cccs1 + COC(=O)c1ccc([C@H]2c3[nH]c4ccccc4c3C[C@H](C(=O)OC)N2C(=O)CCl)cc1 [RSL3]  0.617
4. C=CC[S+]([O-])C[C@H](N)C(=O)O (some centres not stated) [Alliin] + COC(=O)c1ccc([C@H]2c3[nH]c4ccccc4c3C[C@H](C(=O)OC)N2C(=O)CCl)cc1 [RSL3]  0.554
5. COC(=O)c1cc(Cl)c(O)c(S(=O)(=O)Nc2cc(-c3ccccc3)c(F)cc2F)c1 + COC(=O)c1ccc([C@H]2c3[nH]c4ccccc4c3C[C@H](C(=O)OC)N2C(=O)CCl)cc1 [RSL3]  0.45
6. Cn1c2cc([S+](C)[O-])sc2c2cnn(Cc3cccc(N)c3)c(=O)c21 (configuration not stated) + COC(=O)c1ccc([C@H]2c3[nH]c4ccccc4c3C[C@H](C(=O)OC)N2C(=O)CCl)cc1 [RSL3]  0.402
7. CN(C)C(=O)Nc1cccc(-c2ccc(N(C)C)cc2)c1 [Atglistatin] + COC(=O)c1ccc([C@H]2c3[nH]c4ccccc4c3C[C@H](C(=O)OC)N2C(=O)CCl)cc1 [RSL3]  0.321
